Test results reported in ChEMBL document CHEMBL3988442, “University of Dundee, Small-Polar-MMV Screening Library” (2021).
Among all 48,000 compounds or so, about 13,000 (27%) showed an effect of 50% or more. Some of the results follow.

test system: Wolbachia pipientis; assay: Anti-Wolbachia Cell-Based Screen; type: functional; set-up: scale not given: in the data most compounds retested in dose-response had high values; conditions: 5 µM

| Compound | Percent Effect [%] |
| --- | --- |
| CC(C)CC(=O)N1CC(=O)c2sc(Nc3ccc(F)cc3)nc2C1 | 97.08 |
| Cc1noc(C)c1CN(C)Cc1cnc(N2CCOCC2)nc1 | -2.338 |
| Cc1cc(=O)n2nc(Oc3cc(Cl)cc(Cl)c3)sc2n1 | 108.5 |
| CCCc1ccc(CN2C[C@H]3C(=O)N(CC4CC4)C[C@@]3(C(=O)O)C2)o1 | -18.71 |
| Cc1cccc(CNC2CC3(CCN(CCO)CC3)c3ccccc32)n1.O=C(O)C(F)(F)F.O=C(O)C(F)(F)F (stereo not drawn) | 121.3 |
| Cn1cc(C2=NOC(C(=O)NC3(c4cccc(F)c4)CCCC3)C2)cn1 (stereo not drawn) | 105.1 |
| Cc1ccc(NC2CCN(C(=O)c3ccncc3)CC2)nn1 | 119.5 |
| Cn1nc(C(C)(C)C)cc1NC(=O)CSc1nnc[nH]1 | -11.13 |
| O=C(O)C(F)(F)F.O=C(O)C(F)(F)F.O=C(O)c1c(-c2ccncc2)ncc2c1CCN(CC1CCOC1)C2 (stereo not drawn) | 92.6 |
| COCCNc1ncc(-c2cccc(F)c2)c(-c2nccn2C)n1 | 111.1 |
| Cn1cc(N2C[C@@H]3CN(Cc4ccoc4)C[C@@H]3C2=O)cn1.O=C(O)C(F)(F)F | -5.785 |
| CN(C)c1nccc(CNS(=O)(=O)c2ccc(F)c(Cl)c2)n1 | -4.41 |
| CCN(CC1CN(CCc2ccccn2)CCO1)c1cccnn1 (stereo not drawn) | -0.8374 |
| CC(C)(C)CC(=O)N[C@@H]1CO[C@H](CNC(=O)c2ccncc2)[C@H]1O | -7.962 |
| Cc1ccc(N2CCCC(NCc3ccncc3)C2)nn1 (stereo not drawn) | 1.645 |
| CCCc1noc(CN(C)C(=O)C2COc3ccccc3C2)n1 (stereo not drawn) | -0.2082 |
| COCc1cc(NCc2cc(F)ccc2F)n2nccc2n1 | 7.154 |
| Nc1nc2c(c(N3CCOCC3)n1)CCN(C(=O)c1ccc[nH]1)CC2 | 39.51 |
| CNC(=O)c1cccc(NC(=O)NC(C)CCc2cccn2C)c1C (stereo not drawn) | -20.84 |
| CCN(C(=O)NCCc1cccc(F)c1F)C(C)CS(C)(=O)=O (stereo not drawn) | 8.569 |
| CCN(CC)C(=O)c1nc2c(s1)CCN(Cc1cccc(OC)c1)CC2.O=C(O)C(F)(F)F | -1.01 |
| CC(NC(=O)CNC(=O)OC(C)(C)C)c1ccc(Cl)s1 (stereo not drawn) | -4.782 |
| Cc1cc(CN2CCC(C(=O)O)(n3ccc(-c4ccco4)n3)CC2)on1 | 185.7 |

| Compound | Percent Effect [%] |
| --- | --- |
| O=C(O)C(F)(F)F.O=C(O)C(F)(F)F.O=C(O)c1c(-c2ccncc2)ncc2c1CCN(C1CCOC1)C2 (stereo not drawn) | -10.9 |
| CNC(=O)NC(=O)CN(C)C(c1cccnc1)c1ccc(F)cc1F (stereo not drawn) | -23.22 |
| CCc1cc(NCCNc2ccncc2C)n2nc(C)c(C)c2n1 | 11.08 |
| COCC1CN(C(=O)CNC(C)=O)Cc2ncnn2C1 (stereo not drawn) | 6.87 |
| CC(=O)N1N=C(Cc2ccccc2)OC1C(=O)NCC(C)C (stereo not drawn) | 119.9 |
| Cc1ncccc1OC1(C(=O)NCc2noc(C(C)C)n2)CCNCC1 | -7.244 |
| COc1cc(CNCCc2nc(C)cs2)cc2c1OCCO2.Cl | -10.19 |
| CN(Cc1cnn(C)c1)C(=O)C1COc2ccccc2C1 (stereo not drawn) | -7.691 |
| O=C(c1ccsc1)N1C[C@@H]2CCN(C(=O)c3cccc(F)c3)[C@@H]2C1 | -29.62 |
| O=C(c1cc(-c2cn[nH]c2)nc2cc(F)ccc12)N1CCS(=O)(=O)CC1 | -15.17 |
| Cc1ccc(C2(CN3CCN(c4ncccn4)CC3)CCNCC2)nc1 | -14.8 |
| COc1ccccc1C(=O)N1CCC(O)(c2cccc(C)c2C)CC1 | 6.429 |
| CCc1nc(C)c(C(=O)N(C)Cc2cnc3ccccn23)o1 | -30.87 |
| COc1cccn(CC(=O)N(C)CCOc2cc(C)cc(C)c2)c1=O | -7.697 |
| CCn1ccnc1CN1CCN(Cc2ccc(C)o2)[C@@H]2CS(=O)(=O)C[C@@H]21 | 98.63 |
| CCc1nc(NS(=O)(=O)c2cc(C)c(F)cc2Cl)no1 | -1.735 |
| CNC(=O)CN1CC[C@H]2CN(C(=O)c3ccccc3C)C[C@H]2C1.O=C(O)C(F)(F)F | 117.7 |
| CC(=O)Nc1cc(Br)cnc1OCC(F)(F)F | -6.07 |
| CC(C1CC1)N(C)C(=O)c1cnc(-c2ccc3c(c2)OCO3)s1 (stereo not drawn) | -9.871 |
| COc1cc(C(C)=O)ccc1SCC(=O)Nc1cccc(C)n1 | 6.413 |
| CC(OCC(F)(F)F)C(=O)NCCN(C)C (stereo not drawn) | -5.396 |
| CCc1cnc(CN(C)C2CCN(CCS(C)(=O)=O)C2)o1 (stereo not drawn) | -2.122 |
| CCc1cc(NCCNC(C)=O)nc(N2CCOCC2)n1 | -17.29 |

| Compound | Percent Effect [%] |
| --- | --- |
| O=C(NCC1(CO)CC1)c1nnn(-c2ccc(F)cc2)c1C1CC1 | -10.21 |
| O=C(Cc1ccccn1)N1CCc2nc(-c3cnccn3)nc(O)c2C1 | -13.11 |
| CC(C)N1C[C@@H]2CN(C(=O)NCc3ccccc3)CCC[C@]2(C(=O)O)C1.O=C(O)C(F)(F)F | -4.508 |
| CS(=O)(=O)CCN(CC1CCCO1)C1CCCC1 (stereo not drawn) | -6.798 |
| CC(C)(C(=O)NCc1n[nH]c(=O)[nH]1)c1ccc(F)cc1 | 1.866 |
| CCc1nnsc1C(=O)N1CCN(CC(O)C(C)(C)C)CC1 (stereo not drawn) | 3.041 |
| O=C(NCc1cnc2n1CCN(Cc1ccoc1)C2)c1ccno1.O=C(O)C(F)(F)F | 0.5733 |
| NC(=O)C1(CCCc2ccccn2)CCCN(Cc2ncc[nH]2)C1 (stereo not drawn) | 141.6 |
| CNC(=O)COC1COC2(CCN(Cc3ccncc3F)CC2)C1.O=C(O)C(F)(F)F (stereo not drawn) | 109.2 |
| Cc1cc(C(=O)N2CCN(c3nc4c(C(C)C)cccc4s3)CC2)on1 | 114.6 |
| CNC(=O)c1n[nH]c2c1C(c1cccc3c1OC(C)(C)C3)CC(=O)N2 (stereo not drawn) | 27.3 |
| O=C(CC1CC1)N1CCC2(CC1)CN(c1cccnc1)C(=O)CO2.O=C(O)C(F)(F)F | 86.93 |
| Cc1cc(C)n(CC2CCCN2C(=O)c2cc[nH]n2)n1 (stereo not drawn) | 9.629 |
| Cc1noc(C)c1CS(=O)(=O)CC(=O)NCCc1ccccc1 | -9.569 |
| CCC(NC(=O)Nc1ccc(OC)c(C)c1)c1noc(C)n1 (stereo not drawn) | -4.029 |
| O=C1NC2(CCN(C(=O)Cc3ccsc3)CC2)CC1c1ccncc1 (stereo not drawn) | -1.55 |
| CN1CCCC[C@@H]2[C@H]1[C@@H](c1ccccc1)CCN2C(=O)c1ccncc1 | 88.59 |
| O=C(NCC1CC(=O)N(CCc2ccccc2)C1)c1ccc[nH]1 (stereo not drawn) | -4.58 |
| CC1c2ncc(CNC(=O)C3CC3)n2CCN1CC1CCC1.O=C(O)C(F)(F)F (stereo not drawn) | 88.49 |
| O=C1NC(c2ccccc2)=N[C@@]12CC[C@@H]1CN(Cc3cccnc3)C[C@@H]12 | 0.6919 |
| CN(C)[C@H]1CN(C(=O)c2ccc3sc4c(c3c2)CCNC4=O)C[C@@H]1O | 13.68 |
| O=S(=O)(Cc1c(F)cccc1Cl)Cc1nnnn1C1CC1 | 95.69 |
